Source: PubChem
An excerpt weighted towards active compounds, which were near 32% of everything screened.
PostGolgi yeast: growth inhibition of a yeast mutant, post-Golgi transport screen; 98,000 tested, 0.9% active; inhibition, % at 10 µM; post-Golgi transport phenotypic cell assay;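 note: yeast cells grown in 1536-well plates; yeast grown about 18 h at 30C before absorbance read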
CYP2C19 act: cytochrome P450 2C19 (human) activation; P33261; recombinant CYP2C19, luciferin-H EGE luminescence; active compounds read high; 0 = fully inhibited enzyme, 1 = untreated enzyme; activation factor at 5 µM; 96,000 tested, under 10 active; AID 1025;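 active = activation factor of at least 2 at 5 µM in the primary screen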;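 note: 0 = wells with 2.5 mM tranylcypromine and 1 = vehicle-only wells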
Target sequence (P33261 whole entry, looked up): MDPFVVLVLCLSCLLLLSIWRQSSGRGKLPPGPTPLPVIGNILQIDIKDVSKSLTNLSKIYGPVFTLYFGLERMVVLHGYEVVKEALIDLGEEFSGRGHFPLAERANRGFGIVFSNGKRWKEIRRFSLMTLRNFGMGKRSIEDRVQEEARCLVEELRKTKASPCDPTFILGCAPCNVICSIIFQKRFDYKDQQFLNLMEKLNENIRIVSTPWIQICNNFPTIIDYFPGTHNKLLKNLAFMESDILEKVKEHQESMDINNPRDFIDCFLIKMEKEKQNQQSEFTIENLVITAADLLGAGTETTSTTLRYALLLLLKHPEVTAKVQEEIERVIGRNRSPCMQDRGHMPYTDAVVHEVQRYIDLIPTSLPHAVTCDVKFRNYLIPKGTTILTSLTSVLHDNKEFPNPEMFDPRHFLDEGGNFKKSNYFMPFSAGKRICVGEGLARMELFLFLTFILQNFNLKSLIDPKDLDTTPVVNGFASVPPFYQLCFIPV
CYP2C9 activ: activators of human CYP2C9; P11712; recombinant CYP2C9, luciferin-H conversion, luminescence; active compounds read high; factor 1 = untreated enzyme, 0 = blocked; activation factor at 5 µM; 96,000 tested, 1.4% active;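 active = activation factor of 2 or more for CYP2C9 at a 5 µM dose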;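 note: 0 = sulfaphenazole-blocked wells and 1 = vehicle-only wells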
CYP2C19 inh: inhibitors of human CYP2C19; P33261; 96,000 tested, 21% active; CYP2C19 Supersomes, luciferin-H EGE luminescence, 30 min; AID 778; inhibition, % at 5 µM;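 active = CYP2C19 inhibition above a set limit at 5 µM in the primary screen, cut at about 50% in these data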;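 note: plate controls were negative control wells for no effect and 2.5 mM tranylcypromine positive control for full effect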
PostGolgi ctrl: growth of the yeast control strain, post-Golgi counter-screen; efflux-deficient yeast background strain, growth absorbance A615, 16 h; inhibition, % at 10 µM; 98,000 tested, 5% active
CYP2C9 inhib: human CYP2C9 inhibition; CYP2C9 Supersomes, luciferin-H conversion, luminescence; P11712; 96,000 tested, 20% active; AID 777; inhibition, % at 5 µM;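 active = blocking of liver enzyme CYP2C9 beyond about 50% at 5 µM, limit read from the data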
The depositor's hits bear a star. Cut-off read from the data, not from the text of the source, unless noted: active = inhibition above about 30%; inactive = the rest.

SMILES | PostGolgi yeast | CYP2C19 act | CYP2C9 activ | CYP2C19 inh | PostGolgi ctrl | CYP2C9 inhib
O=C(Nc1cc2c3c(c1)C1CCCC1CN3CC1CCCC21)c1ccccc1 (stereo not given) | 2 | 0.9 | 0.2 | 8 | 9 | 81*
CN1C(=O)C(O)(CC(=O)c2ccc(F)cc2)c2cc(Br)ccc21 (stereo not given) | -12 | 0.2 | 0.7 | 79* | 16 | 33
COCCNC(=O)c1ccc(C)c(S(=O)(=O)Nc2ccc(C)cc2)c1 | -13 | 0.6 | 0.6 | 36 | 2 | 38
CCCCSC1(SCCCC)N=C(N)C2(C#N)C(c3ccccc3)NC(C)=C(C)C12C#N (stereo not given) | -1 | 0.4 | 0.9 | 57* | -1 | 15
CC1CN(C(=O)CN2C(=O)c3ccccc3S2(=O)=O)CC(C)O1 (stereo not given) | -1 | 0.9 | 0.8 | 14 | 14 | 18
CCOc1ccccc1N(CC(=O)Nc1ccccc1C(=O)NCc1ccco1)S(C)(=O)=O | 7 | 0.1 | 0.1 | 86* | 0 | 86*
O=C(O)c1ccccc1NS(=O)(=O)c1ccc2c3c(cccc13)C(=O)N2 | 2 | 0.8 | 0 | 21 | 0 | 97*
O=C1CC(C(=O)Nc2ccc(O)c(C(=O)O)c2)C(c2ccccc2)O1 (stereo not given) | 1 | 1.1 | 0.7 | -15 | 0 | 29
N#Cc1c(-c2ccccc2)cc(C2CC2)nc1N | 3 | 0.2 | 1.6 | 80* | 18 | -60
NC(=S)N/N=C/c1ccccc1OCc1cccc(Cl)c1 | 2 | 0.8 | 0.9 | 21 | 11 | 10
Cc1c(NS(=O)(=O)N2CCCCC2)c(=O)n(-c2ccccc2)n1C | 3 | 0.3 | 0.9 | 74* | 10 | 10
CCN(Cc1ccccc1)Cc1c(F)cccc1F | -2 | 0.7 | 1.1 | 26 | 5 | -8
COCCn1c(SCC(=O)Nc2sccc2C(N)=O)nc2cc(Cl)ccc2c1=O | -1 | 0.5 | 0.4 | 45 | 9 | 60*
Cc1ccc(Nc2nc(Nc3ccc(C)cc3)nc(SC3=NCCS3)n2)cc1 | -3 | 0.5 | 0.1 | 50 | 38* | 86*
O=C(CN1CC(c2ccccc2)CC1=O)OCc1ccccc1F (stereo not given) | -1 | 0.1 | 0.4 | 88* | 3 | 56*
Cc1cc(C)nc(SCCn2c(N3CCCCC3)nc3c2c(=O)n(C)c(=O)n3C)n1 | 7 | 1.1 | 0.9 | -10 | 16 | 11
CCCCCSc1nnc(C)c(=O)[nH]1 | 2 | 1.1 | 1 | -15 | -1 | -5
CCc1nnc(NC(=O)CSc2nnc(-c3cc4ccccc4cc3O)n2CC)s1 | 11 | 0.5 | 0.1 | 52* | 7 | 90*
CCCc1nc2ccccc2c(=O)n1/N=C/c1ccccc1O | 8 | 0.4 | 0.1 | 62* | 9 | 86*
O=C(NC(=S)Nc1cc(Cl)ccc1N1CCOCC1)c1ccc(-c2cccc(Cl)c2)o1 | -4 | 1.2 | 0.9 | -18 | -9 | 7
O=C(c1cc2c(s1)-c1ccccc1S(=O)(=O)C2)N1CCN(Cc2ccccc2)CC1 | -4 | 0.6 | 0.7 | 43 | 11 | 33
CCn1c(COc2ccc(Cl)cc2)nnc1SCc1ccc(C#N)cc1 | -10 | 0.2 | 0.2 | 76* | 34* | 76*
Fc1cccc(Cl)c1CNCc1ccccc1Cl | -4 | 0.1 | 0.7 | 86* | 9 | 30
CCc1c(C)c2nncn2[nH]c1=O | 3 | 1.1 | 1.1 | -12 | 4 | -8
COc1ccc(Oc2cn[nH]c2-c2ccc(O)cc2O)cc1 | 4 | 0 | 0 | 100* | 8 | 99*
O=C(CN1CCCCC1)Nc1cccc(Br)c1 | -3 | 0.7 | 1.1 | 33 | 8 | -6
Cc1cc(C)cc(NC(=O)Nc2ccc3c(c2)N(C)C(=O)CS3)c1 | -12 | 1 | 0.9 | 1 | 3 | 10
O=C(NCc1cccc(C(F)(F)F)c1)C1CC(c2c(Cl)cccc2Cl)=NO1 (stereo not given) | -8 | 0.2 | 0.6 | 78* | 34* | 43
CC(=O)NCCn1c(SCc2ccc(C)cc2C)nc2ccccc2c1=O | 0 | 0 | 0 | 98* | 33* | 98*
